# Assay results published in article PMC7862700, “An all-to-all approach to the identification of sequence-specific readers for epigenetic DNA modifications on cytosine”.
# How the values were obtained:
# Test in all cases: DAPPL (digital affinity profiling via proximity ligation, sequencing); 10 mM Tris-HCl pH 7.5, 50 mM NaCl, 1 mM DTT, 4% glycerol, room temperature, 30 min; GST-TFs on glutathione beads, 16-mer random dsDNA library, 0.1% formaldehyde crosslink after washing; high values mean tight binding
# FEV = biological target: T1, FEV (Homo sapiens, UniProt Q99581 1-238); details: protein: recombinant; tags: N-terminal GST; dsDNA, one strand shown
# T1 sequence: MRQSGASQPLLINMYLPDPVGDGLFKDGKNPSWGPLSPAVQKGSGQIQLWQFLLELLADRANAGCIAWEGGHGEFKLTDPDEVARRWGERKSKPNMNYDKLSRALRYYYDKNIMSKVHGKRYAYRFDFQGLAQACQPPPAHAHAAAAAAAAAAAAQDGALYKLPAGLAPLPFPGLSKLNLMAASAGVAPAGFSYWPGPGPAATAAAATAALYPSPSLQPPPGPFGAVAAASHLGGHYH
# Outline: (§1)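 Human transcription factors fused to GST were expressed in yeast, captured on glutathione beads, given DNA barcodes and pooled with a GST-only negative control. Pools were incubated with 200 nmole of a 16-mer random double-stranded DNA library in Tris/NaCl/DTT/glycerol buffer at room temperature for 30 min. They were then washed, crosslinked with 0.1% formaldehyde, proximity-ligated (BsaI/T4 ligase, 1 h, 37 °C), PCR-amplified and sequenced on an Illumina NextSeq500. Binding signal is each 6-mer's read frequency for a factor divided by its frequency for the GST control.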
# ETV5 = ETV5 (Homo sapiens, UniProt P41161 1-510); details: protein: recombinant; tags: N-terminal GST; dsDNA, one strand shown
# Sequence of ETV5 (P41161 whole entry): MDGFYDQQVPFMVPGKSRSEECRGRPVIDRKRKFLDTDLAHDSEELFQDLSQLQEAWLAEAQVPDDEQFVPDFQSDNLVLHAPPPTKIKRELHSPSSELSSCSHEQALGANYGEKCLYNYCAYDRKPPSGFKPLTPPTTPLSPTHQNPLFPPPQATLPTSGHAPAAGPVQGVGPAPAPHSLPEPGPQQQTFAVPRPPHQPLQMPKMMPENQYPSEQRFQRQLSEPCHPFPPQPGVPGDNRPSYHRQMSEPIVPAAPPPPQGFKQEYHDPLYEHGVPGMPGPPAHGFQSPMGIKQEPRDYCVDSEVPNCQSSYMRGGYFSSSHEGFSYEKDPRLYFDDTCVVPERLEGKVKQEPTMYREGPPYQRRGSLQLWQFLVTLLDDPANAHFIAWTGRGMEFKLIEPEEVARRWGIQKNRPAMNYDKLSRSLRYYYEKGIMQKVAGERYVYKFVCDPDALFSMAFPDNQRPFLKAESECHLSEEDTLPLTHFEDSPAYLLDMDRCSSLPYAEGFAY
# Outline: as §1
# HSF1 = HSF1 (Homo sapiens, UniProt Q00613 1-529); details: protein: recombinant; tags: N-terminal GST; chain copies: 3; dsDNA, one strand shown
# Sequence of HSF1 (Q00613 whole entry): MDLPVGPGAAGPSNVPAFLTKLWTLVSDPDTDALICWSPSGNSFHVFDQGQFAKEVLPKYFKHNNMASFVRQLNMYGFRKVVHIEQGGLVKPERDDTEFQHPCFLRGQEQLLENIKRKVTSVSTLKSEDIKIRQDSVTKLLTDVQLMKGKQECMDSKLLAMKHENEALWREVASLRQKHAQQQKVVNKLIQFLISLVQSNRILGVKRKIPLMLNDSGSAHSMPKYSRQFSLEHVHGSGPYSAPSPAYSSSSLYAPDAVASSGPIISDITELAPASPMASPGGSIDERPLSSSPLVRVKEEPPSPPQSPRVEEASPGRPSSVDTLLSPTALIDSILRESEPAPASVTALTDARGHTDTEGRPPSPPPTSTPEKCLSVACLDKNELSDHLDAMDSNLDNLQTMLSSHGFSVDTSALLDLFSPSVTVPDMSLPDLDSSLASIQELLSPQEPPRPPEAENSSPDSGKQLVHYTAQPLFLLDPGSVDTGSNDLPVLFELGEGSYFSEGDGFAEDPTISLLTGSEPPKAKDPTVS
# Outline: as §1
# SPIC = biological target: T2, SPIC (Homo sapiens, UniProt Q8N5J4 1-248); details: protein: recombinant; tags: N-terminal GST; dsDNA, one strand shown
# T2 sequence: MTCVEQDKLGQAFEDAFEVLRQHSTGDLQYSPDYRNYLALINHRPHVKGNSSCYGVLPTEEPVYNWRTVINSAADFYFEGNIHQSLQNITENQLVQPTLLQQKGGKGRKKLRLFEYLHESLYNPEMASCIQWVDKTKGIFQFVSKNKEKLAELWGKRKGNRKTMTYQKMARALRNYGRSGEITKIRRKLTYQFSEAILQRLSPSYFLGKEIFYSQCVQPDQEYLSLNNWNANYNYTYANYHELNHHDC
# Outline: as §1
# ELF4 = ELF4 (Homo sapiens, UniProt Q99607 1-663); details: protein: recombinant; tags: N-terminal GST; dsDNA, one strand shown
# Sequence of ELF4 (Q99607 whole entry): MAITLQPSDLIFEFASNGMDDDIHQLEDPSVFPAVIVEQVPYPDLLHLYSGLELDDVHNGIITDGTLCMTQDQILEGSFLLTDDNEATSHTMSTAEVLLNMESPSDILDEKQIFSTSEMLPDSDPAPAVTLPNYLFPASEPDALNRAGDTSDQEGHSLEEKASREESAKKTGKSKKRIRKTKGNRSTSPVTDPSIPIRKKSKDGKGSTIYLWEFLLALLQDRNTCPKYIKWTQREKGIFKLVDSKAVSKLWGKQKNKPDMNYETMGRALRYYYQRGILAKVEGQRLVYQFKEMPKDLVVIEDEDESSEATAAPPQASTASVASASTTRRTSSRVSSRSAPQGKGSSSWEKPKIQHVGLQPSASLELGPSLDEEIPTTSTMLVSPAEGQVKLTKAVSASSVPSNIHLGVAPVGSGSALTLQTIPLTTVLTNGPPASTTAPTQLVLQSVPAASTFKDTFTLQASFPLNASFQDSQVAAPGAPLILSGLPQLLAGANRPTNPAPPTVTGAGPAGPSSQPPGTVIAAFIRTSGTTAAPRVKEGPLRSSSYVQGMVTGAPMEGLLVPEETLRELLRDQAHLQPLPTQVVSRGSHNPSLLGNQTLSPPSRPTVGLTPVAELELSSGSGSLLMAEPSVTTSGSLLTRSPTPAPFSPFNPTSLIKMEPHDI
# Outline: as §1
# ELK4 = biological target: T3, ELK4 (Homo sapiens, UniProt P28324-2 1-405); details: protein: recombinant; tags: N-terminal GST; dsDNA, one strand shown
# T3 sequence: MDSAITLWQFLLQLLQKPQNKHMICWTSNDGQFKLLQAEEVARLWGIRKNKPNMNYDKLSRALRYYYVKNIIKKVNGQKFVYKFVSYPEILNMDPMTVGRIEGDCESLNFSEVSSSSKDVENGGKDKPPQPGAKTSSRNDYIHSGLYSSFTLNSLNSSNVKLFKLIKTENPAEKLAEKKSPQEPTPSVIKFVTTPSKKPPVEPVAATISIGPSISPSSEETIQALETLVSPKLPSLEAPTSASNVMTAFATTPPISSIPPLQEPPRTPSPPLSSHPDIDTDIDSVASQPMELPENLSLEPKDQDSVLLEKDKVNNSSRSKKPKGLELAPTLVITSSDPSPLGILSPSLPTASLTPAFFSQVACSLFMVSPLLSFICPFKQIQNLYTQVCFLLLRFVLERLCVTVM
# Outline: as §1
# ETV2 = biological target: T4, ETV2 (Homo sapiens, UniProt O00321 1-342); details: protein: recombinant; tags: N-terminal GST; dsDNA, one strand shown
# T4 sequence: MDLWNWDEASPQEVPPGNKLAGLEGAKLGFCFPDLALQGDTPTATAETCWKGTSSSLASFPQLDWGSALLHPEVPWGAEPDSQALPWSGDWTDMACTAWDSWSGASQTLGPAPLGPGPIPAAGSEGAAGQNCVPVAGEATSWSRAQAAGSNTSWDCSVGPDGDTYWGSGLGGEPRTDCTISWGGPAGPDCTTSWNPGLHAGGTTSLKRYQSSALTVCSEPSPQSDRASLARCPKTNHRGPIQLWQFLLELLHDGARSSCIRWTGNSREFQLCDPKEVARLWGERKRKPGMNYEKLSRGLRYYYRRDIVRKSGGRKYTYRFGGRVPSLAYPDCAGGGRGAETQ
# Outline: as §1
# ELF3 = biological target: T5, ELF3 (Homo sapiens, UniProt P78545 1-371); details: protein: recombinant; tags: N-terminal GST; dsDNA, one strand shown
# T5 sequence: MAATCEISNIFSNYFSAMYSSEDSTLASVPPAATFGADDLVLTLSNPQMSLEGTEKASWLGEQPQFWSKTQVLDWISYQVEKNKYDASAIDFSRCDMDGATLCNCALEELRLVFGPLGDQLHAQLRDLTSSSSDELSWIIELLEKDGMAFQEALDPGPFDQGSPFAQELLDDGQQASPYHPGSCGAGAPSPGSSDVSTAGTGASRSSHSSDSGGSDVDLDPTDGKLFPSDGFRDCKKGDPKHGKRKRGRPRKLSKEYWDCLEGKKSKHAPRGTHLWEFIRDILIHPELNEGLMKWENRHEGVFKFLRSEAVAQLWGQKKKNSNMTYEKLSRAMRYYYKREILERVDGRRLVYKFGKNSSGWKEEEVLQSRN
# Outline: as §1
# CRX = CRX (Homo sapiens, UniProt O43186 1-299); details: protein: recombinant; tags: N-terminal GST; dsDNA, one strand shown
# Sequence of CRX (O43186 whole entry): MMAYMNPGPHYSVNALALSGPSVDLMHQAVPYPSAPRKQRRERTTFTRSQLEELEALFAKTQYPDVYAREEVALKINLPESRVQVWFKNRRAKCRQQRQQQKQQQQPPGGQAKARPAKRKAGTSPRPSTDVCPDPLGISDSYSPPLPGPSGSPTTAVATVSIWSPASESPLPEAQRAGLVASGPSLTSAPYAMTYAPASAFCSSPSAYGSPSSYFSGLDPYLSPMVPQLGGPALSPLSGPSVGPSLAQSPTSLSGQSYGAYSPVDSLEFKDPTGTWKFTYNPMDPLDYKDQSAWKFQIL
# Outline: as §1
# ETV1 = ETV1 (Homo sapiens, UniProt P50549 1-477); details: protein: recombinant; tags: N-terminal GST; dsDNA, one strand shown
# Sequence of ETV1 (P50549 whole entry): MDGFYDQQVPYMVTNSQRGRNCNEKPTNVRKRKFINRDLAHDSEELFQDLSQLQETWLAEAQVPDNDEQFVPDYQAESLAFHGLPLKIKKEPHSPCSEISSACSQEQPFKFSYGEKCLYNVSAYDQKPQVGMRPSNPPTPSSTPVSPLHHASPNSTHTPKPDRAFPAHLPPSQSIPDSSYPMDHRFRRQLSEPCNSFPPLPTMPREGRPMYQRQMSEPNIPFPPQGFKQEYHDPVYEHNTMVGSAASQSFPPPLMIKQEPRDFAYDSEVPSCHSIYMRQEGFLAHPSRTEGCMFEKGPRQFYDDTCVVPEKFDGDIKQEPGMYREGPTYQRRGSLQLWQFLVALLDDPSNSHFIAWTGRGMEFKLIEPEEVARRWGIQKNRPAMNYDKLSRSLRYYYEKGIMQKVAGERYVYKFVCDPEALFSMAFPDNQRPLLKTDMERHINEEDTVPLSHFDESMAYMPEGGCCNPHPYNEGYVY
# Outline: as §1
# ERF = biological target: T6, ERF (Homo sapiens, UniProt P50548 1-548); details: protein: recombinant; tags: N-terminal GST; dsDNA, one strand shown
# T6 sequence: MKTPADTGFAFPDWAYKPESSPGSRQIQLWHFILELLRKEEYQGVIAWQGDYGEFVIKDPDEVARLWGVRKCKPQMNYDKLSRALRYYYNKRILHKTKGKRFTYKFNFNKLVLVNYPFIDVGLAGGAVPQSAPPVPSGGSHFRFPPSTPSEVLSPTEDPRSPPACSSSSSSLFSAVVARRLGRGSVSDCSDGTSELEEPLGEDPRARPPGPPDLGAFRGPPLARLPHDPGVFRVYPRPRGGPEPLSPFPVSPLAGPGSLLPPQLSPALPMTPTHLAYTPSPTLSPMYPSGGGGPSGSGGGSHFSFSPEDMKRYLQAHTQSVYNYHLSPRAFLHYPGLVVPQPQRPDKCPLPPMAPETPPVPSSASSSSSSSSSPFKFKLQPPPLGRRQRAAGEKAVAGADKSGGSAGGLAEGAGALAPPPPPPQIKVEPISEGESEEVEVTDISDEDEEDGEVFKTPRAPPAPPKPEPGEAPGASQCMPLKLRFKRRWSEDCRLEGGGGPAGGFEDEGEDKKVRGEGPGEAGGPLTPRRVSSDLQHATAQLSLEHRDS
# Outline: as §1
# ETV3L = biological target: T7, ETV3L (Homo sapiens, UniProt Q6ZN32 1-361); details: protein: recombinant; tags: N-terminal GST; dsDNA, one strand shown
# T7 sequence: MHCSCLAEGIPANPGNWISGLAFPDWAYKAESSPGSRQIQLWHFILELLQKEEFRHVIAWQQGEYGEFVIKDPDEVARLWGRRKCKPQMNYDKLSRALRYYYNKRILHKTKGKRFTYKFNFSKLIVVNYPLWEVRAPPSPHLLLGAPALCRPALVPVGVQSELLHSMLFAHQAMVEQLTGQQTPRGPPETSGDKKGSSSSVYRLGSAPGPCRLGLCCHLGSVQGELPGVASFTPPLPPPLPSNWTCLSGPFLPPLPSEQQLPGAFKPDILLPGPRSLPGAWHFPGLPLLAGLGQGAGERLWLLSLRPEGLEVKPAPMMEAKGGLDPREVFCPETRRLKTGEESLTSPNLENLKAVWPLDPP
# Outline: as §1
# ETS2 = biological target: T8, ETS2 (Homo sapiens, UniProt P15036 1-469); details: protein: recombinant; tags: N-terminal GST; dsDNA, one strand shown
# T8 sequence: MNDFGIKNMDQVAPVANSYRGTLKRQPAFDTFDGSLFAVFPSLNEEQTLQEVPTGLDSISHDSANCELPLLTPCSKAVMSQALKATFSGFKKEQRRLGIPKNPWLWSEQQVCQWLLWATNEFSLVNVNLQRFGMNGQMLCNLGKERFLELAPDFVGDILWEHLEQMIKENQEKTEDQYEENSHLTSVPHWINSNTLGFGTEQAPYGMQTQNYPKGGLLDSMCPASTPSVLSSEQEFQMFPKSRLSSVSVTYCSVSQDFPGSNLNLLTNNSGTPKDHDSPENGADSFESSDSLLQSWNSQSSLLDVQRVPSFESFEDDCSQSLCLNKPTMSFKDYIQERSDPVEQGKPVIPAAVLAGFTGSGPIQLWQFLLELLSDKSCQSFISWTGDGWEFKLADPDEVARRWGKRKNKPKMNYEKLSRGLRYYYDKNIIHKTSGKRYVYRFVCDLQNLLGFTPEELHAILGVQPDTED
# Outline: as §1
# SPDEF = biological target: T9, SPDEF (Homo sapiens, UniProt O95238 1-335); details: protein: recombinant; tags: N-terminal GST; dsDNA, one strand shown
# T9 sequence: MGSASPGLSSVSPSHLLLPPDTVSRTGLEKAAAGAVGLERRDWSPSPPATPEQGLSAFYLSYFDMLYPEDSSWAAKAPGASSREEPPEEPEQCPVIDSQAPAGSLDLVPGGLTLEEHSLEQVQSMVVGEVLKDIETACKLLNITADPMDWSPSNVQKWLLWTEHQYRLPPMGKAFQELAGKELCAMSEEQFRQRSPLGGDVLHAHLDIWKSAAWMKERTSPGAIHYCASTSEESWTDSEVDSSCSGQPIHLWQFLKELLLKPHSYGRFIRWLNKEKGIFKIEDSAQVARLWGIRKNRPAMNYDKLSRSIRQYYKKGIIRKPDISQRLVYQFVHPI
# Outline: as §1
# ETV7 = biological target: T10, ETV7 (Homo sapiens, UniProt Q9Y603 1-341); details: protein: recombinant; tags: N-terminal GST; dsDNA, one strand shown
# T10 sequence: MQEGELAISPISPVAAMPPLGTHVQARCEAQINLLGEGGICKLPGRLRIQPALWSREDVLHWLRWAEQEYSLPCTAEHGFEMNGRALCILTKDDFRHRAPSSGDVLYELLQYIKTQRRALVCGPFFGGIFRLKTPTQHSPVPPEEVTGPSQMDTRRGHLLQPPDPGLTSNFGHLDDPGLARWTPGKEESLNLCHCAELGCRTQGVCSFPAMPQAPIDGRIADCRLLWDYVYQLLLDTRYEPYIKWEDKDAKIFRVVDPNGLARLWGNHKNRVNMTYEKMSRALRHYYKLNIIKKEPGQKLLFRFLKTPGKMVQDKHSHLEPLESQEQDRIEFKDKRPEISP
# Outline: as §1
# ELF5 = biological target: T11, ELF5 (Homo sapiens, UniProt Q9UKW6-2 1-255); details: protein: recombinant; tags: N-terminal GST; dsDNA, one strand shown
# T11 sequence: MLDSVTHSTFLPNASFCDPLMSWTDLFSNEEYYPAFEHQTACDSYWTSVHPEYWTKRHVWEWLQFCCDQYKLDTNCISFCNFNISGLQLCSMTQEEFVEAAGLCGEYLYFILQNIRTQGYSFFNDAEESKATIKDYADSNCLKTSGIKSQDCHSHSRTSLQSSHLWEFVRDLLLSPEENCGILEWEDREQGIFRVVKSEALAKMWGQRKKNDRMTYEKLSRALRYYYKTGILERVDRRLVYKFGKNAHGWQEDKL
# Outline: as §1
# ETV3 = biological target: T12, ETV3 (Homo sapiens, UniProt P41162-2 1-143); details: protein: recombinant; tags: N-terminal GST; dsDNA, one strand shown
# T12 sequence: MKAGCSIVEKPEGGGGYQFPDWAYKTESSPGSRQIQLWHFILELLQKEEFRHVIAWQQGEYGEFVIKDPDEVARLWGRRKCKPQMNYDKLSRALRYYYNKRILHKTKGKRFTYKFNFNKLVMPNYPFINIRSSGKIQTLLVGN
# Outline: as §1
# ETV6 = ETV6 (Homo sapiens, UniProt P41212 1-452); details: protein: recombinant; tags: N-terminal GST; dsDNA, one strand shown
# Sequence of ETV6 (P41212 whole entry): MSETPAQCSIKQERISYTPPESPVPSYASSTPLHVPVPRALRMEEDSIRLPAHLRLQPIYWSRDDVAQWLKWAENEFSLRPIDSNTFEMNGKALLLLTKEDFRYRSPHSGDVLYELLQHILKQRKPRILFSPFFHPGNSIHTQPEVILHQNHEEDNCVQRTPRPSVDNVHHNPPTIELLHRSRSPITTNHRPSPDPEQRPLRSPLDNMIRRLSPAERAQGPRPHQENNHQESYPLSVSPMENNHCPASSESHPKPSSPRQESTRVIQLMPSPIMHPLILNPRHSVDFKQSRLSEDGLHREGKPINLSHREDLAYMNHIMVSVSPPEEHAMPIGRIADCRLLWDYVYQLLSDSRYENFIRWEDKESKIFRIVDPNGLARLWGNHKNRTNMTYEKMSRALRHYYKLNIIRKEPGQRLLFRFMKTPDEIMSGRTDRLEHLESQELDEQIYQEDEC
# Outline: as §1
sequence,measurement,setting,value
AATCTG,binding signal,FEV,"1.41 fold enrichment (6-mer frequency, TF over GST control)"
same,binding signal,ETV5,"1.4 fold enrichment (6-mer frequency, TF over GST control)"
same,binding signal,HSF1,"2.17 fold enrichment (6-mer frequency, TF over GST control)"
same,binding signal,SPIC,"1.52 fold enrichment (6-mer frequency, TF over GST control)"
same,binding signal,ELF4,"1.57 fold enrichment (6-mer frequency, TF over GST control)"
same,binding signal,ELK4,"1.55 fold enrichment (6-mer frequency, TF over GST control)"
same,binding signal,ETV2,"1.45 fold enrichment (6-mer frequency, TF over GST control)"
same,binding signal,ELF3,"1.47 fold enrichment (6-mer frequency, TF over GST control)"
same,binding signal,CRX,"2.75 fold enrichment (6-mer frequency, TF over GST control)"
same,binding signal,ETV1,"1.58 fold enrichment (6-mer frequency, TF over GST control)"
same,binding signal,ERF,"1.41 fold enrichment (6-mer frequency, TF over GST control)"
same,binding signal,ETV3L,"1.39 fold enrichment (6-mer frequency, TF over GST control)"
same,binding signal,ETS2,"1.52 fold enrichment (6-mer frequency, TF over GST control)"
same,binding signal,SPDEF,"1.37 fold enrichment (6-mer frequency, TF over GST control)"
same,binding signal,ETV7,"1.46 fold enrichment (6-mer frequency, TF over GST control)"
same,binding signal,ELF5,"1.37 fold enrichment (6-mer frequency, TF over GST control)"
same,binding signal,ETV3,"1.43 fold enrichment (6-mer frequency, TF over GST control)"
same,binding signal,ETV6,"1.4 fold enrichment (6-mer frequency, TF over GST control)"
